# Data taken from PubChem BioAssay (NCATS).
# Results filed as inconclusive are left out. Activity calls are given as the source filed them. Unless noted, calls come from the whole dose curve; as a rule, active = well fitted curve in the direction sought with a large enough effect; inconclusive = small, poorly fitted or top-dose-only effect, or another doubt; inactive = no such curve, though single readings can be large or run the other way.
# Assay: qHTS for differential inhibitors of proliferation of Plasmodium falciparum line HB3 (AID 1886);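 note: parasites grown with compound for 72 h before SYBR Green readout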; note: potency is the fitted concentration of half-maximal effect;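 for activity change, negative = inhibition: plate controls were vehicle for no effect and reference inhibitor for full effect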
# Details: Potency: Plasmodium falciparum HB3 proliferation inhibition; series mostly up to 28.7 µM; activity change, negative = inhibition: at the top concentration
SMILES,Potency,"activity change, negative = inhibition"
CC1=C(/C=C/C(C)=C/C=C/C(C)=C\C(=O)O)C(C)(C)CCC1,10 µM (active),–
O=C(N[C@@H](Cc1ccccc1)C(=O)CCl)OCc1ccccc1,14.1 µM (active),–
NC(N)=NC(N)=Nc1cccc(Cl)c1,8.91 µM (active),–
C/C(=C\c1ccc(C(=O)O)cc1)c1ccc2c(c1)C(C)(C)CCC2(C)C,–,-25.8% (inactive)
CCCCOC(=O)NS(=O)(=O)c1sc(CC(C)C)cc1-c1ccc(Cn2c(CC)nc3c(C)cc(C)nc32)cc1,12.6 µM (active),–
CC#CCOC(=O)c1c(C)nc2sc3c(c2c1N)CCC(O)C3 (stereo not drawn),–,-21.9% (inactive)
Nc1ccc(CCNc2ncnc3c2ncn3C2OC(CO)C(O)C2O)cc1 (stereo not drawn),–,-18.9% (inactive)
Cc1cccc(C2CN(C)CCc3c2cc(O)c(O)c3Cl)c1 (stereo not drawn),12.6 µM (active),–
N[C@@H](Cc1ccc(F)cc1)C(=O)O,12.6 µM (active),–
COC1(C2=NCCN2)COc2ccccc2O1 (stereo not drawn),–,-3.61% (inactive)
CCCCCCCC/C=C\CCCCCCCC(=O)NCCc1ccc(O)c(O)c1,12.6 µM (active),–
N#C/C(=C\c1ccc(O)c(O)c1)C(=O)NCCc1ccccc1,11.2 µM (active),–
Cn1c(=O)[nH]c2ncn(C)c2c1=O,12.6 µM (active),–
Nc1ncnc2c1ncn2C1CCCO1 (stereo not drawn),–,-10% (inactive)
O=C(O)/C=C/c1ccc(O)c(O)c1,–,-12.7% (inactive)
Cc1cc2c(cc1Cl)N(C(=O)Nc1ccnc3ccccc13)CC2,–,-22.9% (inactive)
CN1CCN(c2nc3cc(C(F)(F)F)ccc3n3cccc23)CC1,11.2 µM (active),–
O=c1oc(Cl)c(Cl)c2ccccc12,–,-21.5% (inactive)
Cc1cccc(C(=O)NCN2CCN(c3ccccc3C#N)CC2)c1,–,-8.31% (inactive)
Cc1nc2c(OCc3ccccc3)cccn2c1CC#N,–,-18.4% (inactive)
COc1ccc(C(=O)NCc2cccnc2)cc1C(=O)NCc1cccnc1,–,-24.7% (inactive)
O=c1onc2cnc3ccccc3n12,5.62 µM (active),–
CC[C@@H]1Cc2cc(O)ccc2C2=C1c1ccc(O)cc1C[C@H]2CC,11.2 µM (active),–
O=C(O)C1CCCNC1 (stereo not drawn),–,-1.36% (inactive)

# Assay: qHTS Assay for Modulators of Human Peripheral Myelin Protein 22 (PMP22) Expression/Activity (AID 1967; active = well fitted curve in the direction sought with a large enough effect in the signal ratio; the % refers to the signal ratio;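 note: 0% = untreated cells and 100% end not stated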)
# Details: Cell-based PMP22 reporter, dual-color luciferase ratio, 0% = compound-free control cells, mouse Pmp22 promoter in mouse Schwann cells; series mostly up to 115 µM; activity change (ratio): at the top concentration
# In short: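 Mouse MSC80 Schwann cells carrying Pmp22 promoter–green click beetle luciferase plus EF-alpha–red luciferase control, dosed 24 h at 37 °C. Dual-filter luminescence, overlap-corrected; %Activity from green/red ratio normalised to untreated cells, concentration-response curves fitted.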
row,SMILES,activity change (ratio)
1,CCCC[C@@]1(C2CCCC2)Cc2cc(OCC(=O)O)c(Cl)c(Cl)c2C1=O,8.46% (inactive)
2,Oc1cc2c(cc1O)C(c1ccccc1)CNCC2 (stereo not drawn),22.9% (inactive)
3,Nc1ccc(CCNc2ncnc3c2ncn3C2OC(CO)C(O)C2O)cc1 (stereo not drawn),5.3% (inactive)
4,CCCCCCCCCCCCCCC[C@H](O)[C@H](N)CO,2.58% (inactive)
5,COC1(C2=NCCN2)COc2ccccc2O1 (stereo not drawn),19.5% (inactive)
6,COC(=O)C(C)(N)Cc1ccc(O)cc1 (stereo not drawn),25.6% (inactive)
7,Cc1nc(N=Nc2cc(S(=O)(=O)O)c3cc([N+](=O)[O-])cc(S(=O)(=O)O)c3c2)c(COP(=O)(O)O)c(C=O)c1O,4.9% (inactive)
8,COc1ccc(C(=O)NCc2cccnc2)cc1C(=O)NCc1cccnc1,-13% (inactive)
9,O=C(O)C1CCCNC1 (stereo not drawn),13.5% (inactive)
